Source: PubChem (National Center for Advancing Translational Sciences (NCATS))
This is a sample that favours compounds with a hit; in the whole collection about 8.3% have one here.
RORg inh = blocks mouse ROR gamma transcriptional activity; P51450; Drosophila S2 Gal4-RORgamma UAS-luciferase reporter, 20 h; Potency, µM (titrated, usually from 53.6 µM), for inactives: top-dose activity change, negative = inhibition, actives largely listed as inhibitors; actives 5.4% (n = 310,000); AID 2551; further: potency means the concentration at half of the fitted maximal effect; on the % scale 0 is the no-effect control and ±100 the full control effect; nearly all actives have a fitted effect of over 60% in size
Target sequence (P51450 whole entry, looked up, the tested form may be a part): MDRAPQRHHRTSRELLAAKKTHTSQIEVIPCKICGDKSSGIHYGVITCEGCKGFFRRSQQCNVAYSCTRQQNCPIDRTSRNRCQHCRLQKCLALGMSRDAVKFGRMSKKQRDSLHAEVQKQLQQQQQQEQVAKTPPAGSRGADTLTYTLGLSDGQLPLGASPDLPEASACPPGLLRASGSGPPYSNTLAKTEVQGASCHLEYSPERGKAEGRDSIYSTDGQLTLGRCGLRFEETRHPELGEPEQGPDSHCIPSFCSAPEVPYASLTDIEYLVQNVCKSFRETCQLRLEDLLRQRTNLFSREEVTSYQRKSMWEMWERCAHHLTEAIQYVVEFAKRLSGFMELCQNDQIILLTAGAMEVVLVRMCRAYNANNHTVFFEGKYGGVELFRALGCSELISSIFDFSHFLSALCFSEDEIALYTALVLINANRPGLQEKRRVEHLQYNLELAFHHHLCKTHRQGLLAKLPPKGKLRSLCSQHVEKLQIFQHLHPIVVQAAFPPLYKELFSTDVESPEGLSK
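In this cell-based reporter format, copper sulfate (700 uM final) drives Gal4–ROR gamma fusion expression from a metallothionein promoter in Drosophila Schneider cells; compounds preincubated 1 hr, reporter read after 20 hr at ambient temperature.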
MCF10A rerep = inducers of DNA re-replication in MCF 10A breast cells | MCF 10A DNA re-replication, Hoechst nuclear intensity, 48 h | Potency, µM (highest dose often 46.1 µM), for the others: at the highest dose activity, positive = re-replication, actives largely listed as activators | actives 2.9% (n = 350,000); further: potency means the concentration at half of the fitted maximal effect; % of control where 0% means no effect; nearly all actives have a fitted effect of over 50% in size
Giardia killer = Giardia lamblia killing; activity change, % at 7.66 µM, hits read low; actives 0.15% (n = 340,000); Giardia lamblia trophozoite viability; in the data active means activity change below about -80%; inconclusive means between about -30% and that limit;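 further: parasites exposed to compound for two days anaerobically before the ATP read; on the % scale 0 is the no-effect control and ±100 the full control effect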
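Trophozoite viability was measured as ATP-dependent luminescence, read 15-30 min after reagent addition. Before that, parasites at 100 cells/well were exposed to compounds for 48 h, anaerobically, at 37 deg C.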
VP16 counter = inhibits Gal4-VP16 luciferase reporter, ROR gamma counter-screen; Potency, µM (titrated, usually from 53.6 µM), for the others: top-dose activity, negative = inhibition, usual class: inhibitors; actives 3.5% (n = 310,000); Drosophila S2 Gal4-VP16 UAS-luciferase, luminescence, 20 h;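 further: Gal4-VP16 expression switched on by copper sulfate through the metallothionein promoter; potency means the concentration at half of the fitted maximal effect; on the % scale 0 is the no-effect control and ±100 the full control effect; nearly all actives have a fitted effect of over 50% in size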
BCR signal inh = blocks chronic active B-cell receptor signaling | Potency, µM (series often up to 46.1 µM), inactives show at the top dose activity change, negative = inhibition, hits mostly inhibitors | actives 0.05% (n = 340,000) | ABC-DLBCL IkBa-CBG/CBR reporter, luminescence ratio, 4 h | AID 493014; active means well fitted inhibition curve with a large enough effect in the signal ratio, with a control signal flat, not every such curve was filed as active; inconclusive means small, poorly fitted or top-dose-only effect, or effect the other way, or a change in a side signal; the % refers to the signal ratio;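 further: potency means the concentration at half of the fitted maximal effect; plate controls were basal doxycycline-induced cells for no effect and cells given 10 µM MG132 for full effect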
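TMD8 ABC-DLBCL cells carrying doxycycline-inducible green luciferase fused to IkappaBalpha plus unfused red luciferase were exposed to compounds (up to 46 uM) for 4 hrs at 37C. Activity came from the overlap-corrected green/red luminescence ratio.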
SW480 rerep = induces DNA re-replication in SW480 colon adenocarcinoma cells; SW480 DNA re-replication, Hoechst DNA content imaging, 48 h; Potency, µM (titrated, usually from 46.1 µM), for inactives: top-dose re-replication activation, most hits filed as activators; actives 1.8% (n = 340,000); further: potency means the concentration at half of the fitted maximal effect; % of control where 0% means no effect; nearly all actives have a fitted effect of over 55% in size
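Per well, 250 cells were exposed to pinned compound for 48 hr. Nuclear DNA was visualised with Hoechst (40 min, 37 C) and total object intensity recorded by fluorescence scanning.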
The depositor's hits bear a star; ? = inconclusive; . = no result shown; [ ] = dose if it differs, or a comment. Unless noted, the call rests on the fitted dose curve; in most records, active means well fitted curve in the direction sought with a large enough effect; inconclusive means small, poorly fitted or top-dose-only effect, or another doubt; inactive means no such curve, though single readings can be large; an effect the other way counts as inactive or inconclusive.

SMILES	RORg inh	MCF10A rerep	Giardia killer	VP16 counter	BCR signal inh	SW480 rerep
COc1ccc(N2CCN(C(=O)c3ccc(CS(=O)Cc4ccc(Cl)cc4)o3)CC2)cc1 (configuration not stated)	37%	10%	5	12%	-2%	-12%
CSc1ncccc1C(=O)N1CCN(S(=O)(=O)c2ccccc2)CC1	-10%	-9%	-3	11%	6%	-6%
Cc1ccc(NC(=S)N(Cc2ccco2)C(C)c2cccs2)c(Cl)c1 (configuration not stated)	14%	1%	-15	6%[10 µM]	?	1%
Cc1cccc(N/C(N)=N/c2nc(CSc3ccc(Cl)cc3)cc(=O)[nH]2)c1	-5%	3.7µM*	1	5%	4%	?
O=[N+]([O-])c1ccc(Sc2cccc[n+]2[O-])c2nonc12	1µM*	?	-2	1µM*	?	?
O=C(NC(=S)Nc1ccccn1)c1ccccc1	?	-2%	12	?	?	-5%
CCCc1c(C)nn(C(=O)/C(C#N)=N/Nc2ccccc2[N+](=O)[O-])c1C	-30%	0%	-5	1%	-2%	1%
O=C(NCCOc1ccccc1)c1ccccc1Cl	-26%	-2%	9	?	9%	1%
CC(C)CCNC(=S)Nc1ccccc1F	7.9µM*	1%	13	11µM*	8%	-4%
CC(=O)c1cccc(NC(=S)N2CCC(Cc3ccccc3)CC2)c1	14µM*	-41%	4	-71%	-4%	?
C=CCNC(=S)Nc1nc2c(cc1C(=O)OCC)CCCC2	4µM*	1%	21	8.9µM*	-2%	-6%
CCCCCCc1cc2cc(C(=O)OCC)c(=O)oc2cc1O	-7%	?	29	0%	1%	1.3µM*
CC(=O)c1ccc(NC(=S)N2CCC(Cc3ccccc3)CC2)cc1	20%	25%	-17	-4%	?	-13%
O=c1c2c3nc4ccccc4nc3n(/N=C/c3ccccn3)c2ncn1-c1ccccc1	2%	3.3µM*	5	-7%	?	23µM*
CC1CCCCN1CCn1c(=S)[nH]c2cc3c(cc2c1=O)OCO3 (configuration not stated)	11µM*	4%	-5	?	-7%	5%
O=C1/C(=C/c2ccncc2)SC(=S)N1C1CCS(=O)(=O)C1 (configuration not stated)	11µM*	21µM*	7	?	?	21%
CCOc1ccc(Oc2ccccc2NC(=O)CN2C(=O)NC3(CCCC3)C2=O)cc1	.	3%	1	.	-5%	-1%
O=C(O)c1ccccc1NC(=O)c1cc(-c2ccccc2)nc2ccccc12	?	?	13	-8%	2%	-8%
O=C(N/N=C/c1ccccn1)c1cc(-c2ccccc2)nc2ccccc12	0.5µM*	?	9	0.79µM*	?	?
Nc1nc(SCc2cccc([N+](=O)[O-])c2)n[nH]1	6%	-1%	-3	-7%	6%	-5%
CCOc1ccc(NC(=O)C2C3C=CC4(O3)C2C(=O)N(Cc2cccnc2)C4C(=O)NC2CCCCC2)cc1 (configuration not stated)	-2%	-4%	-12	1%	0%	-22%
CN(Cc1ccccc1)C(=O)C1CCN(S(=O)(=O)c2ccc3nc4c(c(C(=O)O)c3c2)CCCC4)CC1	12%	-1%	-8	3%	5%	-10%
CCOC(=O)c1ccc(Oc2nc(NC(C)(C)C)nc(N(C)C)n2)cc1	-5%	16µM*	-3	-3%	?	?
Cc1cccc(-c2nnc(SCCC(=O)N3CCOCC3)o2)c1	?	1%	25	7.1µM*	?	-6%
CCCc1cc(-c2n[nH]c(=S)n2C(C)c2ccccc2)cs1 (configuration not stated)	7.1µM*	27%	-11	7.1µM*	-1%	1%
SMILES	RORg inh	MCF10A rerep	Giardia killer	VP16 counter	BCR signal inh	SW480 rerep
CCOC(=O)N1CCN(c2cc(=O)n(Cc3ccc(F)cc3)c(=O)[nH]2)CC1	-10%	12µM*	-13	-10%	0%	21µM*
CCOC(=O)CC1C(=O)NCCN1C(=O)c1ccc(Cl)c(Cl)c1 (configuration not stated)	-18%	-3%	-1	5%	2%	2%
COC(=O)C(Cc1ccc(O)cc1)NC(=O)c1ccc2c(c1)OCCO2 (configuration not stated)	0.63µM*	0%	?	2µM*	-6%	0%
CCCNC(=O)c1cc(-c2ccc(OC)cc2)n(CCCOC)c1C	-18%	18%	30	-11%	-6%	3%
Nc1c2c(=O)[nH]c(O)cc2nn1-c1ccccc1	.	-1%	-8	.	.	0%
O=C(Cn1c(NCCCO)nc2ccccc21)c1ccco1	?	18µM*	-13	-11%	0%	?
Cc1c(C(=O)NC(=S)Nc2ccccc2N2CCCC2)cccc1[N+](=O)[O-]	?	9%	-13	-100%	11%	12%
CCCCNC(=O)Cn1c(SCc2cccc(F)c2)nc2ccncc21	.	.	-11	.	.	.
CN(c1ccccc1)S(=O)(=O)c1ccc(NC(=O)c2nc(S(C)(=O)=O)ncc2Cl)cc1	6.3µM*	?	-24	2.8µM*	?	9.2µM*
CSc1cccc(NC(=S)N2CCC(N(C)C3CCCCC3)CC2)c1	-14%	18%	-12	7%	-1%	-6%
Cc1c(C(=O)NC2CCCCC2C)oc2ccccc12 (configuration not stated)	11µM*	10%	-3	5.6µM*	?	-7%
O=S(=O)(c1ccc(SCc2cccc(Cl)c2)nc1)N1CCCC1	.	-1%	-9	.	?	-13%
